Drawing on PubChem BioAssay, this text covers composite z-score for 28 molecules.

The nature of the experiment: probe aNOTCH3 binding on compound microarray – biochemical, small-molecule microarray, 635/667 nm fluorescence, primary screen (AID 1120).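 Also: probe is a biotin-tagged antibody raised against NOTCH3 rather than NOTCH3 protein; score merges spot fluorescence near 667 nm with spot signal to noise.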 The following applies: higher = more signal.
In the case of `C[C@@H]1ON(c2ccccc2)[C@H](c2ccccc2)[C@H]1C(=O)O`, the composite z-score was -0.0971.
The figure for `C[C@]1(C(=O)O)c2ccccc2C(=O)N(Cc2cc(F)cc(C(F)(F)F)c2)[C@H]1c1ccc(CO)cc1` is -0.0126.
The figure for `COCCOC(=O)N1C(=O)[C@@]2(c3cc(C#CCCO)ccc31)[C@H](c1ccccc1OCCO)N1[C@H](c3ccccc3)[C@H](c3ccccc3)OC(=O)[C@H]1[C@@H]2C(N)=O` is -0.0054; for `O=C1[C@H]2C=C(I)[C@H](C[C@@H]2OCCCCCCO)[C@@]12CO2` it is 0.0876.
The molecule `C=CCOC(=O)[C@@H]1[C@H]2C(=O)O[C@H](c3ccccc3)[C@H](c3ccccc3)N2[C@H](c2ccc(OCCOC(=O)[C@H]3C[C@H]4C(=O)N[C@@H](CCCCN(C)C)C(=O)N4[C@H]3c3ccc(O)cc3)cc2)[C@@]12C(=O)Nc1ccc(I)cc12` gave a composite z-score of 0.0006.
`O=C(NCc1ccccc1)[C@@H]1c2ccccc2C(=O)N(Cc2cc(C(F)(F)F)cc(C(F)(F)F)c2)[C@H]1c1ccc(CO)cc1` yielded a composite z-score of 0.104.
The molecule `CCCC[C@H]1C[C@@H]1[C@@H]1N(C(C)=O)[C@H](c2cccc(OC)c2)CC12CC2` registered a composite z-score of 0.0026.
`CCOC(=O)C1=CCC(c2cc3ccccc3[nH]2)N(CCN2CC(C(=O)OCC)=CCC2c2cc3ccccc3[nH]2)C1` (stereo not drawn): the composite z-score amounted to 0.15.
On to `C=C(CCCC)/C(=C/C[C@H](OC(C)=O)c1cccc(OCCO)c1)c1cnc2ccccc2c1`, for which the composite z-score is -0.135.
In the case of `CCCN1C(=O)[C@@]2(c3ccc([N+](=O)[O-])cc3)CC(=O)N(CC34CC5CC(CC(C5)C3)C4)[C@@H]2c2ccc(CO)cc21`, the composite z-score came to 0.056.
The same measure for `COc1ccc(C(O)C2C=CC3C(=O)N(c4ccccc4)C(=O)C3N2Nc2ccc(C#N)cc2)cc1OCc1ccccc1` (stereo not drawn): 0.291.
The same measure for `CC(C)NC(=O)[C@@]1(c2ccc([N+](=O)[O-])cc2)CC(=O)N(CC23CC4CC(CC(C4)C2)C3)[C@@H]1c1ccc(CO)cc1`: 1.07.
`CC1=C([C@H](O)CCc2ccccc2)[C@H](CO)n2c(=O)n(-c3ccccc3)c(=O)n2C1`: the composite z-score was -0.187.
In the case of `O=C(NC1CC1)[C@@H]1c2ccccc2C(=O)N(Cc2cc(C(F)(F)F)cc(C(F)(F)F)c2)[C@H]1c1ccc(CO)cc1`, the composite z-score was -0.352.
The figure for `COC(=O)[C@@]1(Cc2ccccc2)N=C(c2ccc(OCCCO)cc2)O[C@H]1c1ccccc1CN=[N+]=[N-]` is 0.0655; for `O=C1c2ccccc2[C@@]2(Cc3ccccc3N(Cc3ccccc3)C2=O)[C@H](c2ccc(CO)cc2)N1Cc1ccccc1Cl` it is -0.279.
`CC(C)C[C@H]1NC(=O)C([C@@H](C)OCc2ccccc2)NC(=O)[C@@]23C(=O)N[C@@H](Cc4ccccc4)C2[C@H](C)[C@@]2(C)O[C@H]2C3/C=C/C/C=C\CNC1=O` (stereo partly drawn) registered a composite z-score of 0.2.
The figure for `CC(C)=CCCC(C)=CC(O)C1C=CC2C(=O)NC(=O)C2N1Nc1ccc(Cl)cc1Cl` (stereo not drawn) is 0.0952.
Consider `CCCCC(=C=CC[C@H](O)c1ccc(CO)o1)CCO`, for which the composite z-score was -0.0544.
The molecule `CCOC(=O)C1=CC[C@@H](c2ccccc2)N(S(=O)(=O)c2ccc(C)cc2)[C@H]1c1ccccc1I` came in with a composite z-score of 1.02.
`[N-]=[N+]=Nc1ccccc1[C@@H]1OC(c2ccc(OCCCO)cc2)=N[C@]1(CCS(=O)(=O)c1ccccc1)C(=O)NCC(O)CO` (stereo partly drawn) displayed a composite z-score of -0.023.
The same measure for `N#Cc1ccc(NN2C(C(O)C3CC=CCC3)C=CC3C(=O)N(c4ccccc4)C(=O)C32)cc1` (stereo not drawn): 0.106; for `CC(C)C[C@@H]1NC(=O)[C@@]23C(=O)N[C@@H](Cc4ccccc4)C2[C@H](C)[C@@]2(C)O[C@H]2C3/C=C/C/C=C\CNC(=O)CNC1=O` (stereo partly drawn): -0.0869; for `COc1ccc([Si](C)(C)[C@H]2[C@H](CC(=O)N3CCC[C@H]3CO)O[C@@]3(C(=O)N(Cc4ccc(N5CCCCC5=O)cc4)c4ccccc43)[C@@H]2C)cc1`: 0.212.
For the molecule `C=CCC(OC(C)=O)[C@@H]1[C@@H](N(Cc2cccc3ccccc23)C(=O)Cc2ccc(OC)cc2)c2cc(OCCCO)ccc2N1C(=O)c1ccc2ccccc2c1` (stereo partly drawn), the composite z-score is 0.0232.
The figure for `NC(=O)NCC#Cc1ccc2c(c1)[C@]1(C(=O)N2)[C@H](c2ccc(OCCO)cc2)N2[C@H](c3ccccc3)[C@H](c3ccccc3)OC(=O)[C@H]2[C@@H]1C(=O)O` is -0.0918.
In the case of `O=C1O[C@H](c2ccccc2)[C@H](c2ccccc2)N2[C@H]1[C@@H](C(=O)N1CCN(c3ncccn3)CC1)[C@]1(C(=O)Nc3ccc(C#CCCO)cc31)[C@H]2c1ccc(O)cc1`, the composite z-score came to 0.171.
`C=C(CCCC)/C(=C/C[C@H](OC(=O)c1ccncc1)c1cccc(OCCO)c1)c1cnc2ccccc2c1`: the composite z-score was determined as 0.211.
